According to PubChem BioAssay (Tox21):
Where “and” joins values, the source holds several entries; their conditions need not be identical. Equal values may be shown once. Inconclusive results are not listed. A structure can be active in one record and inactive in another. Calls of active or inactive are those of the source. Unless noted, calls follow the shape of the dose curve; as a rule, active = well fitted curve in the direction sought with a large enough effect in the repeat runs; inconclusive = weak or mixed curves; inactive = no such curve, though single readings can be large; an effect the other way counts as inactive or inconclusive.

What was measured:
[1] = qHTS assay to identify small molecule agonists of the TGF-beta/Smad signaling pathway - cell viability counter screen (AID 1346829); also: nearly all actives have a fitted effect of over 45% in size; also: potency is read from the fitted curve at half-maximal effect
Outline: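 After overnight seating at 37 C and 5% CO2, reporter cells got compounds for 5 hr and FRET substrate for 2 hr; cell viability then came from CellTiter-Glo luminescence.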

[2] = target: Thyrotropin-releasing hormone receptor (Homo sapiens) (UniProt P34981); assay: qHTS assay to identify small molecule antagonists of the thyrotropin-releasing hormone receptor (TRHR) signaling pathway (AID 1346877; active = well fitted inhibition curve with a large enough effect in the repeat runs, not every such curve was filed as active; also: series mostly up to about 51 µM)
Outline: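 Cells (TRHR-HEK293) are plated and kept 18 h at 37 °C/5% CO2. A calcium-sensitive dye is added for 2 h, compound follows for 5 min at room temperature, and TRH is then given at 1 nM final.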

[3] = Human pregnane X receptor (PXR) small molecule agonists, qHTS cell viability counter screen (AID 1346977); also: nearly all actives have a fitted effect of over 50% in size
Outline: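 Tox21 qHTS format; PXR-Luc HepG2, 2,000/well, charcoal-stripped FBS 5%. Cpd exposure 24hr. Read: CellTiter-Fluor fluorescence, multiplexed with luciferase.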

[4] = Caspase-3/7 induction in HepG2 cells by small molecules, qHTS assay (AID 1346978); also: nearly all actives have a fitted effect of over 15% in size
Outline: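 Caspase-3/7 induction was measured by Caspase-Glo 3/7 luminescence (30 min, room temperature) after a 17 hr compound exposure of wild-type HepG2 cells seeded at 2,000 per well and pre-incubated 5 hr.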

[5] = Caspase-3/7 induction in CHO-K1 cells by small molecules, qHTS assay (AID 1346980); also: nearly all actives have a fitted effect of over 15% in size
Outline: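 Luminescent Caspase-Glo 3/7 read (30min, room temperature) quantified apoptosis induction. Cells were wild-type CHO-K1, treated with compound for 17hr at 37 C and 5% CO2.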

[6] = Caspase-3/7 induction in HepG2 cells by small molecules, qHTS cell viability counter screen (AID 1346981); also: series mostly up to about 92 µM; nearly all actives have a fitted effect of over 30% in size
Outline: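 Steps: seed 2,000 HepG2 cells per well; incubate 5 hr at 37 C; pin-add compounds in DMSO; incubate 16 hr; add CellTiter-Fluor; after 1 hr at 37 C and 5% CO2, read fluorescence.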

[7] = target: Nuclear receptor subfamily 1 group I member 2 (Homo sapiens) (UniProt O75469); assay: Human pregnane X receptor (PXR) small molecule agonists, qHTS assay (AID 1346982); also: nearly all actives have a fitted effect of over 35% in size; also: potency is read from the fitted curve at half-maximal effect
Outline: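 Agonist mode qHTS: PXR-Luc HepG2 cells plated 5 hr before DMSO-dissolved compounds were pinned in, cultured 24 hr at 37 C, 5% CO2; ONE-Glo luminescence readout.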

[8] = target: Cytochrome P450 2D6 (Homo sapiens) (UniProt P10635); assay: Cytochrome P450 Family 2 Subfamily D Member 6 (CYP2D6) small molecule antagonists: luciferase reporter qHTS assay (AID 1671196); also: nearly all actives have a fitted effect of over 50% in size; also: potency is read from the fitted curve at half-maximal effect
Outline: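 P450-Glo format: CYP2D6 converts a proluciferin substrate to luciferin in an NADPH-driven reaction lasting 1 h at room temperature. Light output, proportional to CYP2D6 activity, reflects interference by test chemicals.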

[9] = target: Cytochrome P450 2C19 (Homo sapiens) (UniProt P33261); assay: Cytochrome P450 Family 2 Subfamily C Member 19 (CYP2C19) small molecule antagonists: luciferase reporter qHTS assay (AID 1671197); also: nearly all actives have a fitted effect of over 65% in size; also: potency is read from the fitted curve at half-maximal effect
Outline: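 Inhibition of CYP2C19 was scored from loss of luminescence in a P450-Glo proluciferin substrate assay, NADPH-started and run 1 h at 37C, with ketoconazole as positive control.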

[10] = target: Cytochrome P450 2C9 (Homo sapiens) (UniProt P11712); assay: Cytochrome P450 Family 2 Subfamily C Member 9 (CYP2C9) small molecule antagonists: luciferase reporter qHTS assay (AID 1671198); also: nearly all actives have a fitted effect of over 50% in size; also: potency is read from the fitted curve at half-maximal effect
Outline: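 Enzyme-substrate mix preincubated with compound 10 min at room temperature; reaction started with NADPH regeneration solution, 1 h 37C. Luminescent luciferin product read after 20 min detection reagent.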

[11] = target: Cytochrome P450 1A2 (Homo sapiens) (UniProt P05177); assay: Cytochrome P450 Family 1 Subfamily A Member 2 (CYP1A2) small molecule antagonists: luciferase reporter qHTS assay (AID 1671199); also: nearly all actives have a fitted effect of over 50% in size; also: potency is read from the fitted curve at half-maximal effect
Outline: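 Inhibition of CYP1A2 conversion of proluciferin to luciferin, detected by luminescence. Reaction run 1 h at room temperature with NADPH regeneration after brief compound preincubation.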

[12] = target: Voltage-gated inwardly rectifying potassium channel KCNH2 (Homo sapiens) (UniProt Q12809); assay: Human Ether-a-go-go-Related Gene (hERG) channel small molecule antagonists: fluorescence cell-based qHTS assay (AID 1671200)
Outline: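 Kinetic two-minute fluorescence traces, sampled at 1 s, were collected following thallium stimulus of U2OS cells (1000 per well) that had been cultured overnight at 37 C and loaded with FluxOR II.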

[13] = target: Cytochrome P450 3A4 (Homo sapiens) (UniProt P08684); assay: Cytochrome P450 Family 3 Subfamily A Member 4 (CYP3A4) small molecule antagonists: luciferase reporter qHTS assay (AID 1671201); also: nearly all actives have a fitted effect of over 50% in size; also: potency is read from the fitted curve at half-maximal effect
Outline: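 Proluciferin-to-luciferin conversion by CYP3A4, NADPH-regenerated, 1 h RT; luminescence read as RLU. Ketoconazole as control.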

[14] = qHTS assay to identify small molecule agonists of the TGF-beta/Smad signaling pathway (AID 1346859; active = well fitted activation curve with a large enough effect in the signal ratio in the repeat runs, not every such curve was filed as active; the % refers to the signal ratio; also: series mostly up to about 77 µM)
Outline: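 Each well held 4,000 SBE-bla HEK 293T cells incubated overnight before compound addition; 5 hr later the cleavable FRET substrate went on for 2 hr at room temperature, and fluorescence was read at two emissions.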

[15] = target: Thyrotropin-releasing hormone receptor (Homo sapiens) (UniProt P34981); assay: qHTS assay to identify small molecule agonists of the thyrotropin-releasing hormone receptor (TRHR) signaling pathway (AID 1346891; calls by dose curve; also: series mostly up to about 58 µM)
Outline: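 Screening of agonists relied on calcium signalling in HEK293 cells expressing human TRHR: dye loading 2 h at 37 °C preceded compound addition and a 3-min fluorescence time course.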

[16] = Caspase-3/7 induction in CHO-K1 cells by small molecules, qHTS cell viability counter screen (AID 1346979); also: nearly all actives have a fitted effect of over 35% in size
Outline: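 CellTiter-Fluor viability check, qHTS format: wild-type CHO-K1, 16hr compound treatment, 1hr reagent incubation, fluorescence read.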

[17] = target: Nuclear receptor subfamily 1 group I member 2 (Rattus norvegicus) (UniProt Q9R1A7); assay: Rat pregnane X receptor (rPXR) activation by small molecules, qHTS assay (AID 1346983); conditions: rPXR luciferase reporter cells, One-Glo luminescence, 24 h; max activation: stronger effect = higher value; also: nearly all actives have a fitted effect of over 20% in size; also: potency is read from the fitted curve at half-maximal effect
Outline: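 Luminescent readout (One-Glo luciferase, 30 min room temperature) followed 24 hr compound treatment at 37 C of rPXR cells plated 2,000 per well and preincubated 5hr; qHTS format with compounds delivered in DMSO.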

[18] = target: Nuclear receptor subfamily 1 group I member 2 (Homo sapiens) (UniProt O75469); assay: CYP3A4 induction through human pregnane X receptor (PXR) by small molecules, qHTS assay (AID 1346984); also: nearly all actives have a fitted effect of over 40% in size
Outline: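 Steps: seed DPX-2 cells, 5 hr at 37C; pin-transfer compounds; 24 hr at 37C; add Luciferin-IPA (3uM final), 3 hr at 37C; add One-Glo, 30 min RT; read luminescence.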

[19] = target: Nuclear receptor subfamily 1 group I member 2 (Homo sapiens) (UniProt O75469); assay: Human pregnane X receptor (PXR) activation by small molecules, qHTS assay (AID 1346985); also: nearly all actives have a fitted effect of over 40% in size
Outline: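 DPX-2 cells (HepG2 co-transfected with a PXR response element and a CYP3A4-promoter luciferase construct) were seeded at 2,000 per well, rested 5 hr at 37C, then exposed to DMSO-dissolved compounds for 24 hr. Activation was read as luciferase luminescence.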
% is scaled to controls: 0 for no effect and ±100 for the full control effect.

Sequence of Cytochrome P450 3A4 (Homo sapiens) (P08684 whole entry, looked up): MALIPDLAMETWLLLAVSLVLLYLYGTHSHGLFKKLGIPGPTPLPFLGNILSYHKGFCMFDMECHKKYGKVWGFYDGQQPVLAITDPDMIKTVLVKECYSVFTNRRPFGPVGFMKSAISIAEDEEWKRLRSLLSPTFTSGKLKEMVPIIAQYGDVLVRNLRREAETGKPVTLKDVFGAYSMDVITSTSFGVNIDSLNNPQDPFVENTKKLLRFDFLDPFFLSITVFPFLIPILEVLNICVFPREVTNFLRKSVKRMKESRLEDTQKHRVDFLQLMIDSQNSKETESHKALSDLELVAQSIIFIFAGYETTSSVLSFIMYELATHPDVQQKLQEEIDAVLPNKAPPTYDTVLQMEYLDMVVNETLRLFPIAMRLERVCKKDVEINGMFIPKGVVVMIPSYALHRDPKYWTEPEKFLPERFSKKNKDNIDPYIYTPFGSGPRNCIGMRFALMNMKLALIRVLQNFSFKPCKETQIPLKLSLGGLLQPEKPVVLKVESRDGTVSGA
Sequence of Nuclear receptor subfamily 1 group I member 2 (Rattus norvegicus) (Q9R1A7 whole entry, looked up): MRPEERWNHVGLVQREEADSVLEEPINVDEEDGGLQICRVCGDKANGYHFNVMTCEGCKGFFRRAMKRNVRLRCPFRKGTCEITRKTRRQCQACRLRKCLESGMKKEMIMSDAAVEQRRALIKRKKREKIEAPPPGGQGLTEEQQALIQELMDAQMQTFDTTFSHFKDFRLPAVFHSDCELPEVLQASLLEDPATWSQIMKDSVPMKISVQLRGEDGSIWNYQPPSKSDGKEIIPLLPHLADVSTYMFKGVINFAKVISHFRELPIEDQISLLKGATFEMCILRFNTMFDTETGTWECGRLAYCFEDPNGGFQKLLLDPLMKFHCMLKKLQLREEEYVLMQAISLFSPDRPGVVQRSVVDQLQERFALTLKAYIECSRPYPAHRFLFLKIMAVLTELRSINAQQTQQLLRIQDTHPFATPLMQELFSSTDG
Sequence of Cytochrome P450 1A2 (Homo sapiens) (P05177 whole entry, looked up): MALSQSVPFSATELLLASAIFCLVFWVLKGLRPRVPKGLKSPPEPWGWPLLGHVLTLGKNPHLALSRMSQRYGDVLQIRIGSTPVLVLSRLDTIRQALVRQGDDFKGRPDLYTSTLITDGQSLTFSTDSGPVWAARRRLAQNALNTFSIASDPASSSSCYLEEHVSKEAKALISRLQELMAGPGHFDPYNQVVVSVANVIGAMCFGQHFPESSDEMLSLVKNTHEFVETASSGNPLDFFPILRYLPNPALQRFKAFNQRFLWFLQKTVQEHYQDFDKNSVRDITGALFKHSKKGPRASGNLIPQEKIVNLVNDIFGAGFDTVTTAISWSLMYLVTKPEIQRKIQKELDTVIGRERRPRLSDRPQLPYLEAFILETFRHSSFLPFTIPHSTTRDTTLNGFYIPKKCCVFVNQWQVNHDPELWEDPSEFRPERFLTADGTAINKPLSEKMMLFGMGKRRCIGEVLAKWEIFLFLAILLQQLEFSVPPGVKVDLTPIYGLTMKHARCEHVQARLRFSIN
Sequence of Voltage-gated inwardly rectifying potassium channel KCNH2 (Homo sapiens) (Q12809 whole entry, looked up): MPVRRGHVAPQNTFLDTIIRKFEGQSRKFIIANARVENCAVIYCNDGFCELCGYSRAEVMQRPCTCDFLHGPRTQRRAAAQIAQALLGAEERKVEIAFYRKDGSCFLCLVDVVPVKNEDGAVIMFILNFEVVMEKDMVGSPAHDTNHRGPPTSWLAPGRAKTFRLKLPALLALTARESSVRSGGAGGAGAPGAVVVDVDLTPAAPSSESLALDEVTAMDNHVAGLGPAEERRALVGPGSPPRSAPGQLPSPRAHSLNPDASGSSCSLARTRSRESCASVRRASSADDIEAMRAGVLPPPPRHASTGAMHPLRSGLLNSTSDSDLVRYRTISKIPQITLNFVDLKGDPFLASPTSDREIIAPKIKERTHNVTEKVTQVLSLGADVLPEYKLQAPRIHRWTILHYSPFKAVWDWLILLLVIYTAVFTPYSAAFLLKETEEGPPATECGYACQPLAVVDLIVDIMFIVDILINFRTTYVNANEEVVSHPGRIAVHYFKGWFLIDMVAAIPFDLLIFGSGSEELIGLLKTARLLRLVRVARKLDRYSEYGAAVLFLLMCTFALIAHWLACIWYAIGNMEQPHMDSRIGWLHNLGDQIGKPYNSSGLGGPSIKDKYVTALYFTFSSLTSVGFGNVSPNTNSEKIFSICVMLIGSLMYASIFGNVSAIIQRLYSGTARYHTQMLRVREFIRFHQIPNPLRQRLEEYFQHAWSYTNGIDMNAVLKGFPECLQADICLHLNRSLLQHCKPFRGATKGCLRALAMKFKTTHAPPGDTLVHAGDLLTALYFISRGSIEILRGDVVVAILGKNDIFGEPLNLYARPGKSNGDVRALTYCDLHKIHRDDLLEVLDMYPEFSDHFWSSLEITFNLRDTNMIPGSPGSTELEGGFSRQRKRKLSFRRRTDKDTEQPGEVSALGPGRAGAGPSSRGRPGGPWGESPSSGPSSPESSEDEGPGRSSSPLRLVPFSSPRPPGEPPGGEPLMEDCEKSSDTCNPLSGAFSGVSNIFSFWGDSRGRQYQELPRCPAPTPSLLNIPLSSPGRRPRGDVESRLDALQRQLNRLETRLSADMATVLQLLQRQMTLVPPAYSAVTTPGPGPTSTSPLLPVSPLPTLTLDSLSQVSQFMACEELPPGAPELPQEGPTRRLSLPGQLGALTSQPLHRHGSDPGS
Sequence of Cytochrome P450 2C9 (Homo sapiens) (P11712 whole entry, looked up): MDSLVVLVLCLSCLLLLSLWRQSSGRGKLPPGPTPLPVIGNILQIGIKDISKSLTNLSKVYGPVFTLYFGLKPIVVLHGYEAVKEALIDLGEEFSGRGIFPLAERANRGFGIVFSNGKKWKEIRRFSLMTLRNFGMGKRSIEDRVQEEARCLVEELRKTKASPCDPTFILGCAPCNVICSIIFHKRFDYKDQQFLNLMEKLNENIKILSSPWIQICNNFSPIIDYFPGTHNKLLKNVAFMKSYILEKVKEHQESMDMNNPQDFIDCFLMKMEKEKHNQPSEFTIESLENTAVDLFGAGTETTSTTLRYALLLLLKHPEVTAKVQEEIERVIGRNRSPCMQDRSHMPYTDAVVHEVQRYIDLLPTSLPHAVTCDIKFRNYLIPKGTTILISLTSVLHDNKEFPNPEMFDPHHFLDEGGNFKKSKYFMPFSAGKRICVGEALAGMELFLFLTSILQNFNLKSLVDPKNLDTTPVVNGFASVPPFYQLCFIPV
Sequence of Cytochrome P450 2C19 (Homo sapiens) (P33261 whole entry, looked up): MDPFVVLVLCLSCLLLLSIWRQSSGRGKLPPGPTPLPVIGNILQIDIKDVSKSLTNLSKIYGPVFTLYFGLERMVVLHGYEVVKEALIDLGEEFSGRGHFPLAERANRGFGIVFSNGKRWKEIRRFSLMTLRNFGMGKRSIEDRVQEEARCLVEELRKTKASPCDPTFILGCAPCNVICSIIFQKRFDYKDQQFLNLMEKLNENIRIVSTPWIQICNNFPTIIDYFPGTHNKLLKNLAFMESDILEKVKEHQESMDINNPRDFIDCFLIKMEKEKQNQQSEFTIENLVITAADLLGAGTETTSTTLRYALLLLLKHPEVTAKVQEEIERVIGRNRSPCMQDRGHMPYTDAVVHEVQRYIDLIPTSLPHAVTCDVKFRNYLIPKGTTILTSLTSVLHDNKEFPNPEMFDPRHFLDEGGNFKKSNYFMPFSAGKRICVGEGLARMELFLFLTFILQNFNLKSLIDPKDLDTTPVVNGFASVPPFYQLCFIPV
Sequence of Cytochrome P450 2D6 (Homo sapiens) (P10635 whole entry, looked up): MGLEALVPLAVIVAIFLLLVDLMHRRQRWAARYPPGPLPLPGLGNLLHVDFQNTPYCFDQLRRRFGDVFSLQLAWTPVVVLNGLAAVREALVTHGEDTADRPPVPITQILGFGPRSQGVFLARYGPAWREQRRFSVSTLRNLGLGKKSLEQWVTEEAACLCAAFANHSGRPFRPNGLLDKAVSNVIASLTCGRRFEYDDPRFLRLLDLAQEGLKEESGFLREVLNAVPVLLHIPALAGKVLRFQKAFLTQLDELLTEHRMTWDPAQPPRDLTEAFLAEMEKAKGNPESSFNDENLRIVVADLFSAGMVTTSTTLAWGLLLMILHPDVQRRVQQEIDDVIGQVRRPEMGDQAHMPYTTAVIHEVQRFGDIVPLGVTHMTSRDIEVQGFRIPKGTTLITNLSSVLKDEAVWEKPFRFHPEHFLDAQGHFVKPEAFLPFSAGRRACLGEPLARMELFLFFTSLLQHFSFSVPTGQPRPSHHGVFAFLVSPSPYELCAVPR
Sequence of Nuclear receptor subfamily 1 group I member 2 (Homo sapiens) (O75469 whole entry, looked up): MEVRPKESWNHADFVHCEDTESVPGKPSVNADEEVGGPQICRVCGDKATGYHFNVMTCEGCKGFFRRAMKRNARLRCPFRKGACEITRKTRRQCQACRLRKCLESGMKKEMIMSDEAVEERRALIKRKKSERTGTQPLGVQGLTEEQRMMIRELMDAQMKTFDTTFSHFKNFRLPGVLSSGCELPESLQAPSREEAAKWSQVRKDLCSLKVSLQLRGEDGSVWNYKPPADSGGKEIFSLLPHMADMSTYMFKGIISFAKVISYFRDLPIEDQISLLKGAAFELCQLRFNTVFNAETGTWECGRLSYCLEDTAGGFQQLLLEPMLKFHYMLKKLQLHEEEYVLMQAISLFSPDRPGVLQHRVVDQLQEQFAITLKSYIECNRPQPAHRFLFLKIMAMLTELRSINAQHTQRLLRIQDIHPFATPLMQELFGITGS
Sequence of Thyrotropin-releasing hormone receptor (Homo sapiens) (P34981 whole entry, looked up): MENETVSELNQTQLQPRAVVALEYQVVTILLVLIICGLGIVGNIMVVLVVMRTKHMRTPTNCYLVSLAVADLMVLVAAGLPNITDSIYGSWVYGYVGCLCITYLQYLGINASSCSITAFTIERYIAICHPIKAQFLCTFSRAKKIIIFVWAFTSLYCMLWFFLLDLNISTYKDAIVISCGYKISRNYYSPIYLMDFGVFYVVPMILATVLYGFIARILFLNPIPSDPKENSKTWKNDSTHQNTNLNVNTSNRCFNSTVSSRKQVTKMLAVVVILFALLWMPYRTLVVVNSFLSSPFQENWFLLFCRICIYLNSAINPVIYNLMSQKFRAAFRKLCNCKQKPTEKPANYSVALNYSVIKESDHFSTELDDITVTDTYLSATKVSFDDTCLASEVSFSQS

CCN(CC)c1ccc(C(=O)c2ccccc2C(=O)O)c(O)c1
71.3 µM (active) and inactive: Potency [9]
active: Potency [7] 27.4 µM and 19.3 µM | Potency [10] 35.7 µM and 31.7 µM
inactive: Potency [1] | Potency [2] | Potency [3] | Potency [4] | outcome [5] | Potency [6] | Potency [8] | Potency [11] | outcome [12] | Potency [13]

C=CCNC(N)=S
61.9 µM (active) and inactive: Potency [8]
inactive: outcome [14] | Potency [2] | outcome [15] | Potency [3] | Potency [4] | Potency [16] | outcome [5] | Potency [6] | Potency [7] | max activation [17] -2.6% | outcome [18] | Potency [19] | Potency [10] | Potency [11] | outcome [12] | Potency [13]
69.4 µM (active) and inactive: Potency [9]

Nc1ccccc1[N+](=O)[O-]
inactive: Potency [1] | outcome [14] | Potency [3] | Potency [4] | Potency [16] | outcome [5] | Potency [6] | Potency [7] | Potency [8] | Potency [9] | Potency [10] | outcome [12] | Potency [13]
active: Potency [11] 35.9 µM

OCCOCCN1CCN(C2=Nc3ccccc3Sc3ccccc32)CC1
inactive: Potency [1] | outcome [14] | Potency [3] | Potency [4] | outcome [5] | Potency [6] | max activation [17] 9.6%

C[C@H]1C[C@@H]2[C@H]([C@@H](O)C[C@@]3(C)[C@H]2CC[C@]3(O)C(=O)CO)[C@@]2(C)C=CC(=O)C=C12
inactive: Potency [1] | outcome [14] | Potency [3] | Potency [4] | Potency [16] | outcome [5] | Potency [6] | Potency [11] | outcome [12]
active: Potency [17] 1.58 µM

CN(C)CCOCCN(C)C
inactive: Potency [1] | outcome [14] | Potency [3] | Potency [4] | outcome [5] | Potency [6] | Potency [7] | Potency [8] | Potency [9] | Potency [10] | Potency [11] | outcome [12] | Potency [13]

Cc1cnc(C(=O)NCCc2ccc(S(=O)(=O)NC(=O)NC3CCCCC3)cc2)cn1
inactive: Potency [1] | outcome [14] | Potency [3] | Potency [4] | Potency [16] | outcome [5] | Potency [6] | Potency [7]

O=C(O)c1cc(=O)c2c(OCC(O)COc3cccc4oc(C(=O)O)cc(=O)c34)cccc2o1
inactive: Potency [1] | outcome [14] | Potency [3] | Potency [4] | Potency [16] | outcome [5] | Potency [6] | Potency [7] | Potency [8] | Potency [9] | Potency [11] | outcome [12] | Potency [13]

C/C=C1/CC2C=CC1C2 (stereo unspecified)
inactive and 31.7 µM (active): Potency [13]
inactive: Potency [1] | outcome [14] | Potency [3] | Potency [4] | Potency [16] | outcome [5] | Potency [6] | Potency [8] | Potency [9] | Potency [11] | outcome [12]
inactive and 54.5 µM (active): Potency [7]
inactive and 39.9 µM (active): Potency [10]

CC(=O)Nc1cccc(O)c1
inactive: Potency [1] | outcome [14] | Potency [3] | Potency [4] | outcome [5] | Potency [6] | Potency [7] | max activation [17] -2.31% | outcome [18] | Potency [19] | Potency [8] | Potency [9] | Potency [10] | Potency [11] | outcome [12] | Potency [13]

CC1=CC(=O)NS(=O)(=O)O1
inactive: Potency [1] | outcome [14] | Potency [3] | Potency [4] | Potency [16] | outcome [5] | Potency [6] | max activation [17] -3.96% | outcome [12]

CC(C)c1ccc(S(=O)(=O)O)cc1
inactive: Potency [1] | outcome [14] | Potency [3] | Potency [4] | Potency [16] | outcome [5] | Potency [6] | Potency [7] | Potency [8] | Potency [9] | Potency [10] | Potency [11] | outcome [12] | Potency [13]

CCCCCCCCCCCCCCCO
inactive: outcome [14] | Potency [3] | Potency [4] | outcome [5] | Potency [6] | Potency [7] | Potency [8] | outcome [12] | Potency [13]
24.8 µM (active) and inactive: Potency [1]
active: Potency [9] 35.9 µM and 39.9 µM | Potency [11] 71.6 µM
